Assay results as given in PubChem BioAssay (NCATS).
Results filed as inconclusive are left out. A call without a number means that no potency is given here. A number with no mark means an inactive call. Active and inactive are the calls of the source. Calls follow the shape of the dose curve; as a rule, active = well fitted inhibition curve with a large enough effect; inconclusive = small, poorly fitted or top-dose-only effect; inactive = flat fitted curve, though single readings scatter.

How the values were obtained:
Assay in all cases: qHTS profiling for inhibitors of Plasmodium falciparum proliferation (AID 504749); also: nearly all actives have a fitted effect of over 60% in size
Conditions in all cases: P. falciparum in erythrocytes, SYBR Green DNA, 72 h; series mostly up to 28.7 µM
CP329 = tested on: CP329
Procedure, shortened: (§1)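 Three-day growth assay of blood-stage parasites in erythrocytes (0.3% parasitemia, 2.5% hematocrit) at 37 C, 5% CO2, quantified by SYBR Green DNA staining after overnight detergent lysis.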

CP335 = tested on: CP335
Procedure, shortened: as §1

DFO2036 = tested on: DFO2036
Procedure, shortened: as §1

DIV14 = tested on: DIV14
Procedure, shortened: as §1

DIV17 = tested on: DIV17
Procedure, shortened: as §1

DIV30 = tested on: DIV30
Procedure, shortened: as §1

Dd2 = tested on: Dd2
Procedure, shortened: as §1

ECU = tested on: ECU
Procedure, shortened: as §1

FAB9 = tested on: FAB9
Procedure, shortened: as §1

GB4 = tested on: GB4
Procedure, shortened: as §1

HB3 = tested on: HB3
Procedure, shortened: as §1

ICS = tested on: ICS
Procedure, shortened: as §1

JCK = tested on: JCK
Procedure, shortened: as §1

N140 = tested on: N140
Procedure, shortened: as §1

P93_24 = tested on: P93_24
Procedure, shortened: as §1

P94_40 = tested on: P94_40
Procedure, shortened: as §1

PAD = tested on: PAD
Procedure, shortened: as §1

PC15 = tested on: PC15
Procedure, shortened: as §1

PC26 = tested on: PC26
Procedure, shortened: as §1

PC49 = tested on: PC49
Procedure, shortened: as §1
Potency is read from the fitted curve at half-maximal effect.

| SMILES | Potency (CP329) | Potency (CP335) | Potency (DFO2036) | Potency (DIV14) | Potency (DIV17) | Potency (DIV30) | Potency (Dd2) | Potency (ECU) | Potency (FAB9) | Potency (GB4) | Potency (HB3) | Potency (ICS) | Potency (JCK) | Potency (N140) | Potency (P93_24) | Potency (P94_40) | Potency (PAD) | Potency (PC15) | Potency (PC26) | Potency (PC49) |
| --- | --- | --- | --- | --- | --- | --- | --- | --- | --- | --- | --- | --- | --- | --- | --- | --- | --- | --- | --- | --- |
| CN1C(=O)NC(=O)C(C)(C2=CCCCC2)C1=O (stereo not given) | inactive | inactive | inactive | inactive | inactive | inactive | inactive | inactive | inactive | inactive | inactive | inactive | inactive | inactive | inactive | inactive | inactive | inactive | inactive | inactive |
| NC(=O)CS(=O)C(c1ccccc1)c1ccccc1 (stereo not given) | inactive | inactive | inactive | inactive | inactive | inactive | inactive | inactive | inactive | inactive | inactive | inactive | inactive | inactive | inactive | inactive | inactive | inactive | inactive | inactive |
| CCC1(CC)C(=O)C=CNC1=O | inactive | inactive | inactive | inactive | inactive | inactive | inactive | inactive | inactive | inactive | inactive | inactive | inactive | inactive | inactive | inactive | inactive | inactive | inactive | inactive |
| CN1C[C@H](C(=O)N[C@]2(C)O[C@@]3(O)[C@@H]4CCCN4C(=O)[C@H](Cc4ccccc4)N3C2=O)C=C2c3cccc4[nH]cc(c34)C[C@H]21 | 15.1 µM (active) | 675 nM (active) | 1.26 µM (active) | 536 nM (active) | 338 nM (active) | 1.69 µM (active) | 141 nM (active) | 316 nM (active) | 6.31 µM (active) | 1.69 µM (active) | 447 nM (active) | 39.8 nM (active) | 7.08 µM (active) | 282 nM (active) | 398 nM (active) | 251 nM (active) | 199 nM (active) | 794 nM (active) | 1.69 µM (active) | 1.58 µM (active) |
| CN1C(=O)CC(=O)N(c2ccccc2)c2cc(Cl)ccc21 | inactive | inactive | inactive | inactive | inactive | inactive | inactive | inactive | inactive | inactive | inactive | inactive | inactive | inactive | inactive | inactive | inactive | inactive | inactive | inactive |
| Clc1ccc2c(c1)C(c1ccccc1)=NCc1nncn1-2 | inactive | inactive | inactive | inactive | inactive | inactive | inactive | inactive | inactive | inactive | inactive | inactive | inactive | inactive | inactive | inactive | inactive | inactive | inactive | inactive |
| O=C1Nc2ccc(Cl)cc2C(c2ccccc2)=NC1O (stereo not given) | inactive | inactive | inactive | inactive | inactive | inactive | inactive | inactive | inactive | inactive | inactive | inactive | inactive | inactive | inactive | inactive | inactive | inactive | inactive | inactive |
| CCCCCCC(=O)CCCCCC/C=C/C[C@@H](O)[C@H](O)[C@@](N)(CO)C(=O)O | inactive | inactive | inactive | inactive | inactive | inactive | inactive | inactive | inactive | inactive | inactive | inactive | inactive | inactive | inactive | inactive | inactive | inactive | inactive | inactive |
| COP(=S)(OC)SCN1C(=O)c2ccccc2C1=O | inactive | inactive | inactive | inactive | inactive | inactive | inactive | inactive | inactive | inactive | inactive | inactive | inactive | inactive | inactive | inactive | inactive | inactive | inactive | inactive |
| CN1C(=O)C(O)N=C(c2ccccc2)c2cc(Cl)ccc21 (stereo not given) | inactive | inactive | inactive | inactive | inactive | inactive | inactive | inactive | inactive | inactive | inactive | inactive | inactive | inactive | inactive | inactive | inactive | inactive | inactive | inactive |
| CCC(C)(C)c1ccc(O)cc1 | inactive | inactive | inactive | inactive | inactive | inactive | inactive | inactive | inactive | inactive | inactive | inactive | inactive | inactive | inactive | inactive | inactive | inactive | inactive | inactive |
| CCOC(=O)CC(SP(=S)(OC)OC)C(=O)OCC (stereo not given) | inactive | inactive | inactive | inactive | inactive | inactive | inactive | inactive | inactive | inactive | inactive | inactive | inactive | inactive | inactive | inactive | inactive | inactive | inactive | inactive |
| COc1c2c(cc3c1OCO3)CCN(C)C2 | inactive | inactive | inactive | inactive | inactive | inactive | inactive | inactive | inactive | inactive | inactive | inactive | inactive | inactive | inactive | inactive | inactive | inactive | inactive | inactive |
